Source: PubChem BioAssay
PAFAH2 inh: PAFAH2 (human) inhibition; Q99487; recombinant PAFAH2, FP-rhodamine activity probe, fluorescence polarization; inhibition, % at 3.39 µM; actives 0.99% (n = 340,000); AID 492956;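 active = inhibition above the mean over all tested compounds plus 3 SD, cut at about 30% in these data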;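 note: inhibitors block probe labeling of enzyme so polarization drops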
PAFAH1B3 FP inh: PAFAH1B3 (human) inhibition; AID 492972; inhibition, % at 3.39 µM; Q15102; recombinant PAFAH1B3, FP-rhodamine probe, fluorescence polarization; actives 0.28% (n = 340,000);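 active = inhibition above the screen-wide average of all tested compounds plus 3 SD, cut at about 25% in these data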
Target sequence (Q15102 whole entry, looked up): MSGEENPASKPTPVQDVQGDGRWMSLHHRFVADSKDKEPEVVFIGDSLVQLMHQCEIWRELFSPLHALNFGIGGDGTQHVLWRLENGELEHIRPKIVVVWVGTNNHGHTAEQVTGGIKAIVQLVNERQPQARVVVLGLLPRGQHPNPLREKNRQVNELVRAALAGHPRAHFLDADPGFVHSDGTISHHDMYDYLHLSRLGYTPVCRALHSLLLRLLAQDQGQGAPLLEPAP
PAFAH1B2 FP inh: inhibitors of human PAFAH1B2. actives 1.2% (n = 340,000). inhibition, % at 3.39 µM. recombinant PAFAH1B2, FP-rhodamine activity probe, fluorescence polarization. P68402;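 active = inhibition above the mean of all tested compounds plus 3 SD, cut at about 24% in these data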
Target sequence (P68402 whole entry, looked up): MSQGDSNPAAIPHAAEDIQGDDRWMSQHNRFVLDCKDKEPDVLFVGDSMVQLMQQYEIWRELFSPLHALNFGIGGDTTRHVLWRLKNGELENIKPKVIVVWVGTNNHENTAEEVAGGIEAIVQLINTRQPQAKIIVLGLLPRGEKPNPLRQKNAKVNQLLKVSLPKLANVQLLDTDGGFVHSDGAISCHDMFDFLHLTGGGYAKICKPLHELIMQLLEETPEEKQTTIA
pPAFAH inh: inhibitors of human plasma PAF acetylhydrolase (pPAFAH); recombinant pPAFAH, FP-rhodamine probe fluorescence polarization; actives 1.5% (n = 330,000); AID 463082; Q13093; inhibition, % at 3.39 µM;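 active = inhibition above the mean inhibition across the screen plus 3 SD, cut at about 25% in these data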;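 note: inhibitors block binding of the rhodamine activity-based probe so polarization drops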
PME-1 primary: blocks human protein phosphatase methylesterase 1. Q9Y570. recombinant PME-1, FP-Rh probe fluorescence polarization. inhibition, % at 5.9 µM. actives 0.53% (n = 320,000). AID 2130;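 active = inhibition above the campaign mean of all compounds plus 3 SD, cut at about 26% in these data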;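 note: competitive labeling of PME-1 active site by serine hydrolase directed probe; inhibitors block probe labeling so polarization falls and inhibition rises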
Fam108B inh: counter-screen for RBBP9 inhibitors: inhibitors of mouse Fam108B; recombinant Fam108B, FP-Rh probe fluorescence polarization; inhibition, % at 9.51 µM; actives 0.33% (n = 300,000); AID 1947;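 active = inhibition above the screen mean inhibition plus 3 SD, computed separately per campaign, cut at about 18% in these data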;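 note: inhibitors lower polarization as less probe binds the enzyme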
Fam108b confirm: confirmation of mouse Fam108b serine hydrolase inhibitors | AID 1978 | shares compounds with Fam108B inh | inhibition, % at 9.51 µM | recombinant Fam108b, FP-Rh probe fluorescence polarization | actives 44% (n = 930);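 active = inhibition above a limit from the primary screen, the mean over all compounds plus 3 SD, cut at about 19% in these data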;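 note: inhibitors free the probe so polarization falls as inhibition rises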
Fam108b ABPP HTS: mouse ABHD17B inhibition. shares compounds with Fam108B inh. recombinant Fam108b, gel-based ABPP, fluorophosphonate probe. inhibition, % at 20 µM. actives 44% (n = 260); in the data active = inhibition above about 40%
Hits are given with their value; i = inactive; nt = no result shown. Shown are actives, neighbours in structure and some others; about 2.9% of the full set was active somewhere.

SMILES	PAFAH2 inh	PAFAH1B3 FP inh	PAFAH1B2 FP inh	pPAFAH inh	PME-1 primary	Fam108B inh	Fam108b confirm	others
CCOCc1cnc(C)nc1NCC(=O)c1c(C)[nH]c2ccccc12	i	i	i	i	i	57	i
COc1ccc(CN(C)CC(=O)Nc2ccc(Cl)cc2F)c(OC)c1	nt	nt	nt	i	i	i	nt
COc1cc(/C=C2\S/C(=N/S(=O)(=O)Cc3ccccc3)NC2=O)c([N+](=O)[O-])cc1OC	i	i	i	i	i	i	nt
CCN(C(=S)Nc1cccnc1)c1ccccc1	i	i	i	i	i	i	nt
Cc1cc2cc(CNC(=O)c3ccc(S(=O)(=O)N4CCCC4)cc3)ccc2n1C	i	i	i	i	i	i	nt
Cc1ccc(NC(=O)CC2OC(=O)c3ccccc32)cc1S(=O)(=O)N1CCOCC1 (stereo unspecified)	i	i	i	i	i	nt	nt
CCOc1ccc(C2Nc3cccc4cccc(c34)N2)cc1OC	i	i	i	i	i	25	i
CCC1Nc2ncnc(N3CCN(c4ccccn4)CC3)c2N(Cc2ccc(Cl)cc2)C1=O (stereo unspecified)	i	i	i	i	i	i	nt
O=C(COC(=O)/C=C/c1cccc(Br)c1)NCCC1=CCCCC1	i	i	i	i	i	i	nt
O=C(CSc1nnc(NC2CCCCC2)s1)Nc1ccc2c(c1)C(=O)c1ccccc1C2=O	i	i	i	i	i	42	i
CN(c1ccccc1)S(=O)(=O)c1ccc(NC(=O)c2nc(S(C)(=O)=O)ncc2Cl)cc1	i	i	i	i	47	32	24
COC(=O)c1cc(C)nc2c1C(=O)C(=O)C=C2N1CCOCC1	55.6	73.0	28.3	i	35.9	71.4	81.5	Fam108b ABPP HTS=i
O=C(Nc1ccccn1)C1CCCN(c2ncnc3c2nc2n3CCCCC2)C1 (stereo unspecified)	i	i	i	i	i	i	nt
COc1ccccc1OCC(=O)NC1CC(C)(C)NC(C)(C)C1	i	i	i	i	i	i	nt
O=C(Nc1cccc(-c2csc(Nc3ccc(Cl)cc3)n2)c1)c1ccccc1	i	i	i	i	i	24	20
O=C(Nc1ccc2cn[nH]c2c1)c1ccc(Cl)c(S(=O)(=O)N2CCOCC2)c1	i	i	i	i	i	i	nt
O=C1C=C(N2CCCCC2)c2ccccc2C1=O	nt	nt	nt	i	39.6	69.2	81.7	Fam108b ABPP HTS=i
CC(C)c1ccc(C2C3=C(CC(C)(C)CC3=O)NC3=C2C(=O)c2ccccc23)cc1 (stereo unspecified)	i	i	i	i	i	23	i
CC1(C(=O)OCc2cc(=O)n3cc(Br)ccc3n2)CC1(Cl)Cl (stereo unspecified)	i	i	i	i	i	i	nt
O=c1c(=Cc2cc([N+](=O)[O-])cc([N+](=O)[O-])c2O)sc2nc3ccccc3n12	nt	nt	nt	nt	nt	nt	nt	Fam108b ABPP HTS=i
Cc1c(NC(=O)Nc2ccc(Cl)c(Cl)c2)sc(=S)n1C	i	i	i	i	30	32	25
CC(C)Nc1nnc(SCC(=O)Nc2ccc3c(c2)C(=O)c2ccccc2C3=O)s1	i	i	i	i	57	30	i
CC(C)N(C(=O)Nc1ccc2nsnc2c1)C(C)C	nt	nt	nt	i	32.0	55.4	33.0	Fam108b ABPP HTS=i
Cc1sc2ncnc(N/N=C/c3ccccc3O)c2c1C	i	i	i	i	i	19.0	i
Cc1ccc(C(=O)N/N=C/c2ccc(-c3ccc(Br)cc3[N+](=O)[O-])o2)o1	i	i	i	26.4	53.1	19.1	i
SMILES	PAFAH2 inh	PAFAH1B3 FP inh	PAFAH1B2 FP inh	pPAFAH inh	PME-1 primary	Fam108B inh	Fam108b confirm	others
Cc1c(Nc2nc3ccccc3n3cnnc23)cccc1[N+](=O)[O-]	i	i	i	i	i	i	nt
COc1ccc(NC(=O)CN(C)C(=O)CCSc2ccc(C)cc2)cc1	i	i	i	i	i	i	nt
COc1ccc(NS(=O)(=O)c2ccc3oc(Nc4ccc5c(c4)OCCO5)nc3c2)cc1	i	i	i	26.1	32.2	30.1	i
CN(C(=O)c1ccccc1-c1ncc[nH]1)C1CCCN(Cc2ccccc2F)C1 (stereo unspecified)	i	i	i	i	i	i	nt
CCc1ccc(S(=O)(=O)/N=C2\C=CC(=O)c3ccccc32)cc1	nt	nt	nt	40	i	24	21
Cc1[nH]n(C(N)=S)c(=O)c1C(c1ccccc1)C(C#N)C#N (stereo unspecified)	i	i	i	i	i	i	nt
COc1cc(/C=N/Nc2nc(-c3ccc(S(=O)(=O)N(C)C)cc3)cs2)ccc1O	i	i	i	i	28	21	i
COc1ccccc1/C=N/NC(=O)c1ccccc1Cl	i	i	i	i	i	i	nt
